# Bioassay records from PubChem.
# NS1 function inh = qHTS Assay for Inhibitors of Influenza NS1 Protein Function | Potency, µM (highest dose often 46.1 µM), for inactives: at the highest dose activity, positive = more growth | hit rate 0.4% among 270,000 | AID 2326, 2010; calls by dose curve; note: actives are rising curves; nearly all actives have a fitted effect of over 50% in size
#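 S. cerevisiae expressing influenza A NS1, grown in glucose, washed, then diluted 1:100 into pH 6.0 -URA galactose medium with 23 nl compound. Growth recovery read as OD600; NS1-free strain serves as control.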
# Pf growth 96h = Primary qHTS for delayed death inhibitors of the malarial parasite plastid, 96 hour incubation | P. falciparum luciferase reporter growth, 96 h | Potency, µM (highest dose often 28.7 µM), for the others: top-dose activity change, negative = inhibition, hits mostly inhibitors | hit rate 6.9% among 320,000; note: % is set by controls: 0 for no effect and ±100 for the full control effect
#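 P. falciparum expressing integrated firefly luciferase, in erythrocytes at 2% hematocrit, 0.05% parasitemia, incubated with compounds 96 h at 37 C, 5% CO2. Growth inhibition read as loss of luminescence; two-generation exposure targets delayed-death apicoplast inhibitors.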
# AMA1 RON2 block = qHTS for Inhibitors of AMA1-RON; Towards Development of Antimalarial Drug Lead: Primary Screen; hit rate 0.2% among 360,000; Potency, µM (titrated, usually from 58.2 µM), for the others: at the top dose activity change, negative = inhibition, most hits filed as inhibitors; AID 720542, 2013; AlphaScreen AMA1-biotinylated RON2 peptide binding; Plasmodium falciparum AMA1 (3D7) - RON2 peptide interaction;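 note: 0% = vehicle wells and -100% = peptide control; nearly all actives have a fitted effect of over 45% in size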
#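 AMA1 (3D7) with his tag at 25 nM final met compounds first, then biotinylated RON2 peptide at 25 nM; detection used donor plus acceptor beads, 10 µg/mL apiece, read by AlphaScreen after 30 min at room temperature.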
# Pf growth 48h = Primary qHTS for delayed death inhibitors of the malarial parasite plastid, 48 hour incubation. hit rate 5.9% among 310,000. Potency, µM (titrated, usually from 28.7 µM), for the others: at the top dose activity change, negative = inhibition, hits mostly inhibitors. P. falciparum luciferase growth in erythrocytes, 48 h; note: % is set by controls: 0 for no effect and ±100 for the full control effect
#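 Firefly luciferase activity from engineered P. falciparum reports growth; inhibitors lower the luminescent signal. Cultures contained 2% hematocrit erythrocytes at 0.1% final parasitemia.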
# Sm TGR inh = qHTS Assay for the Inhibitors of Schistosoma Mansoni Peroxiredoxins; Schistosoma mansoni thioredoxin glutathione reductase (TGR), Q962Y6; hit rate 3% among 360,000; Potency, µM (doses to about 114 µM), for the others: top-dose activity change, negative = inhibition, most hits filed as inhibitors; purified TGR, DTNB reduction, TNB absorbance 405 nm; note: % is set by controls: 0 for no effect and ±100 for the full control effect; nearly all actives have a fitted effect of over 60% in size
#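 Kinetic colorimetric format: TGR-catalysed, NADPH-driven DTNB reduction monitored via TNB absorbance. Enzyme dispensed at 20 nM; compound exposure 15 min at room temperature before reaction start.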
# Active calls of the source: *; i = inactive; ? = inconclusive; . = no result shown; [ ] = dose if it differs, or a comment. Most compounds without a hit are left out; they make up all but 11% or so of the library. Unless noted, calls come from the whole dose curve; as a rule, active = well fitted curve in the direction sought with a large enough effect; inconclusive = small, poorly fitted or top-dose-only effect, or another doubt; inactive = no such curve, though single readings can be large; an effect the other way counts as inactive or inconclusive. Potency is the fitted concentration of half-maximal effect.
SMILES,NS1 function inh,Pf growth 96h,AMA1 RON2 block,Pf growth 48h,Sm TGR inh
Cc1ccc(Nc2ccc(N3CCN(C(=O)c4ccc([N+](=O)[O-])cc4)CC3)nn2)cc1,.,.,.,.,4.0%
CCCCCCCCCn1c2c(c(=N)c3c1CCC3)CCCC2,-60.4%,27.4%,4.8%,?,-0.3%
CCc1n[nH]c(=O)n1Cn1c(CC)n[nH]c1=O,-5.4%,10.4µM*,5.4%,.,1.2%
CNC(=O)COc1coc(CN2CCN(c3ccccc3)CC2)cc1=O,0.0%,-13.7%,-2.7%,6.5%,10.8%
S=C(NCc1cccs1)Nc1ccccc1Cl,?,-16.2%,6.7%,7.3%,11.2µM*
O=C(NC1CC1)C1=C[C@@H](c2csc3ccccc23)C[C@@H](OCCCCO)O1,-3.7%,13.1µM*,-1.1%,10.4µM*,-1.2%
CCn1c(SCC(=O)Nc2cc(C)on2)nc2sc(C)c(C)c2c1=O,-0.5%,11.7µM*,.,11.2%,-3.8%
Cc1ccc(C(=O)Nc2nc(-c3ccccn3)cs2)o1,-9.8%,2.33µM*,-42.7%,4.15µM*,-26.7%
CC(=O)c1ccc(NC(=O)C2CC2c2ccccc2)cc1 (stereo not given),.,.,-10.5%,.,.
CCCC1c2ccc(C)n2CCN1C(=O)Nc1ccccc1Cl (stereo not given),2.6%,2.62µM*,-3.5%,?,35.5µM*
COc1ccc(NC(=O)c2sc3nc[nH]c(=O)c3c2C)cc1OC,.,.,.,.,24.2%
Cc1cc(C)cc(N(CC(=O)NC(C)(C)C)C(=O)CCC(=O)Nc2nccs2)c1,11.9%,-0.2%,0.7%,5.1%,-23.7%
CCOc1ccccc1NC(=O)CSc1ccc(-c2ccco2)nn1,-4.4%,?,-14.0%,-14.2%,17.8µM*
COc1ccc2nc(N/C(N)=N/C(=S)Nc3ccc(C)c(C)c3)nc(C)c2c1,?,?,.,2.5%,0.8%
CCC(C)C(NC(=O)C1CCC(C)CC1)C(=O)Nc1ccc(OC)cc1 (stereo not given),0.3%,-18.7%,15.8%,?,-7.7%
CCn1cc(CN2CCN(C)C(CCO)C2)c2ccccc21 (stereo not given),20.9%,13.1µM*,6.0%,5.3%,-3.3%
CC(C)CC(=O)NC(c1ccccc1Cl)c1c(O)ccc2ccccc12 (stereo not given),9.2%,-97.7%,-0.3%,?,-20.4%
CCOc1ccccc1NC(=O)CSc1ccc([N+](=O)[O-])cc1,.,2.33µM*,-11.7%,2.94µM*,-25.8%
COc1ccc(OCc2nc3ccc(S(=O)(=O)Nc4ccccc4Cl)cc3[nH]2)cc1,15.5%,-15.9%,16.4%,4.1%,-2.8%
CC(=O)c1ccc2noc(-c3cccc(C)c3)c2c1,.,14.3%,35.6%,?,17.8µM*
Cc1ccc(C(=O)N/C(=C\c2cccs2)C(=O)NC2CCCCC2)cc1,-13.5%,4.15µM*,-8.0%,.,-9.2%
O=C(CCNS(=O)(=O)c1cccc2nsnc12)NC1CCCc2ccccc21 (stereo not given),-1.6%,?,-13.7%,7.6%,2.1%
Oc1ccccc1/C=N/Nc1ccnc(SCc2ccccc2)n1,?,1.85µM*,64.6%,10.4µM*,0.5%
CCOc1ccccc1NC(=O)CN1C(=O)COc2ccc(S(=O)(=O)N3CCCCC3)cc21,.,.,.,.,-1.1%
Cc1cccc(NC(c2ccc(C)s2)c2ccc3ccc(C)nc3c2O)n1 (stereo not given),-5.1%,12.6%,47.8%,?,44.7µM*
SMILES,NS1 function inh,Pf growth 96h,AMA1 RON2 block,Pf growth 48h,Sm TGR inh
CS(=O)(=O)N1CCN(c2ccc(NC(=S)NC(=O)c3ccccc3[N+](=O)[O-])cc2)CC1,.,24.1%,5.1%,21.8%,1.0%
Cc1ccc(S(=O)(=O)c2nnn(CC(=O)Nc3ccccc3C)c2N)cc1C,.,.,.,.,3.2%
CN(Cc1cccnc1)Cc1cn[nH]c1-c1ccc(-c2ccccc2)cc1,2.5%,10.7%,-10.3%,?,-15.7%
C=CCn1c(COc2ccc(Cl)cc2)nnc1SCc1ccc(C#N)cc1,-175.4%,-24.8%[5.75 µM],-7.5%,?,1.4%
O=C(CSc1nnc(-c2ccncc2)n1Cc1ccco1)N1c2ccccc2Sc2ccc(Cl)cc21,22.7%,119.5%,4.1%,-9.9%,44.7µM*
Cc1ccc(NC(=O)C2CC(=O)N(CCc3ccccc3)C2)c(C)c1 (stereo not given),.,-5.1%,-5.9%,-8.4%,6.0%
CN(C(=O)COc1coc(CN2CCN(c3ccccc3)CC2)cc1=O)c1ccccc1,.,13.1µM*,8.6%,-12.8%,39.4%
Cc1ccc(Nc2nc(C)c(CCC(C)C)c(=O)[nH]2)cc1,9.3%,16.6%,-4.3%,?,9.7%
O=C1c2ccccc2C(=O)N1c1nc(-c2cccs2)cs1,-93.2%,14.7µM*,-3.8%,49.7%,-1.1%
CCN(CC)CCNC(=O)c1ccc(NC(=O)COc2ccc3c(c2)CCC3)cc1,.,14.7µM*,35.6%,?,-18.4%
Cc1cc(Cl)ccc1N(CC(=O)N(C)Cc1ccccc1)S(C)(=O)=O,.,.,-5.5%,.,.
Cn1c(=O)c(C(=O)c2ccccc2)nc2ccccc21,3.4%,1.4%,-5.9%,.,7.8%[11.4 µM]
Cn1cc(Cl)c(/C(N)=N/OC(=O)c2ccccc2C(F)(F)F)n1,-17.0%,58.2%,-4.0%,117.2%,-12.4%
Cc1cc(=O)[nH]c2ccc(S(=O)(=O)NC3CCCCC3)cc12,7.9%,10.4µM*,0.8%,0.0%,-17.5%
Cc1cc(C(=O)COC(=O)c2ccc(F)cc2F)c(C)n1C1CC1,.,i,-1.8%[11.6 µM],141.2%,-9.1%
CCc1ccc(NC(=O)Nc2ccsc2C(=O)OC)cc1,-81.7%,22.2%,-4.8%,268.0%,2.6%
CCN(Cc1ccc(OC)c(COC)c1)CC1CCCN(CCc2cccc(OC)c2)C1 (stereo not given),2.8%,-12.1%,-10.8%,?,-0.8%
CC(OC(=O)c1ccc(Cl)nc1)C(=O)NC1(C#N)CCCCC1 (stereo not given),.,20.0%,-12.5%,31.4%,-1.2%
Cc1ccc(SC[C@H](Cc2ccccc2)N2CC[C@@H](NC(=O)OCc3ccccc3)CCC2=O)cc1,-6.2%,8.28µM*,.,?,3.7%
CCOc1ccc(CCNC(=O)C2CCN(C(=O)N3CC(CC)Oc4ccccc43)CC2)cc1 (stereo not given),.,.,.,.,-5.0%
CCCn1c2ccccc2c2nnc(SCC(=O)OC)nc21,-14.6%,7.7%,-10.6%,-19.6%,-7.5%
O=C1NC[C@H](Cc2ccc(O)cc2)N(CCc2cc(C(F)(F)F)cc(C(F)(F)F)c2)C1=O,.,.,-13.5%,.,.
Cc1ccc(C)c(N(C)C(=O)CCS(=O)(=O)c2cccc3nonc23)c1,-1.9%,20.6%,-13.7%,-15.6%,20µM*
COC(=O)c1[nH]c2ccccc2c1NC(=O)C(C)N1CCN(C(=O)c2ccco2)CC1 (stereo not given),-2.3%,10.4µM*,8.3%,?,3.4%
CCOC(=O)Cn1c2c(c(=N)c3ccccc31)CCC2,3.1%,0.37µM*,-0.8%,?,-2.1%
CC(=O)N(C(C)=O)c1nc(-c2ccccc2)cn1/N=C/c1cccc([N+](=O)[O-])c1,1.2%,?,5.7%,?,-7.5%
c1ccc2c(NCC3CCCO3)nc(N3CCOCC3)nc2c1 (stereo not given),-2.1%,11.4%,-11.1%,13.1%,2.1%[57.1 µM]
Cc1cc(C)cc(NC(=S)NC2CC3CCCC(C2)N3C2CCCC2)c1 (stereo not given),3.0%,-5.6%,-7.0%,?,12.6µM*
